# Measurements reported in PubChem BioAssay (NCATS).
# Records with an inconclusive call do not appear. A call without a number means that no potency is given here. A structure can be active in one record and inactive in another. Activity calls are given as the source filed them. Unless noted, calls come from the whole dose curve.
# What was measured:
# [1] = qHTS for Inhibitors of the Functional Ribonucleoprotein Complex (vRNP) of Lassa (LASV) Arenavirus: LASV Primary Screen - GLuc reporter signal (AID 1347082; calls by dose curve; tested in HEK293 reporter line; note: nearly all actives have a fitted effect of over 60% in size; note: potency is the fitted concentration of half-maximal effect)
# [2] = qHTS for Inhibitors of the Functional Ribonucleoprotein Complex (vRNP) of Lassa (LASV) Arenavirus: Viability assay - alamar blue signal for LASV Primary Screen (AID 1347083; calls by dose curve; tested in HEK293 reporter line; note: nearly all actives have a fitted effect of over 80% in size; note: potency is the fitted concentration of half-maximal effect)
# [3] = qHTS for Inhibitors of the Functional Ribonucleoprotein Complex (vRNP) of Lymphocytic Choriomeningitis Arenaviruses (LCMV): Viability assay - alamar blue signal for LCMV Primary Screen (AID 1347085; calls by dose curve; tested in HEK293 reporter line; note: nearly all actives have a fitted effect of over 80% in size; note: potency is the fitted concentration of half-maximal effect)
# [4] = target: Nucleoprotein (Lymphocytic choriomeningitis virus (strain Armstrong)) (UniProt P09992); assay: qHTS for Inhibitors of the Functional Ribonucleoprotein Complex (vRNP) of Lymphocytic Choriomeningitis Arenaviruses (LCMV): LCMV Primary Screen - GLuc reporter signal (AID 1347086); note: nearly all actives have a fitted effect of over 70% in size; note: potency is the fitted concentration of half-maximal effect
# Nucleoprotein (Lymphocytic choriomeningitis virus (strain Armstrong)), sequence (P09992 whole entry, looked up): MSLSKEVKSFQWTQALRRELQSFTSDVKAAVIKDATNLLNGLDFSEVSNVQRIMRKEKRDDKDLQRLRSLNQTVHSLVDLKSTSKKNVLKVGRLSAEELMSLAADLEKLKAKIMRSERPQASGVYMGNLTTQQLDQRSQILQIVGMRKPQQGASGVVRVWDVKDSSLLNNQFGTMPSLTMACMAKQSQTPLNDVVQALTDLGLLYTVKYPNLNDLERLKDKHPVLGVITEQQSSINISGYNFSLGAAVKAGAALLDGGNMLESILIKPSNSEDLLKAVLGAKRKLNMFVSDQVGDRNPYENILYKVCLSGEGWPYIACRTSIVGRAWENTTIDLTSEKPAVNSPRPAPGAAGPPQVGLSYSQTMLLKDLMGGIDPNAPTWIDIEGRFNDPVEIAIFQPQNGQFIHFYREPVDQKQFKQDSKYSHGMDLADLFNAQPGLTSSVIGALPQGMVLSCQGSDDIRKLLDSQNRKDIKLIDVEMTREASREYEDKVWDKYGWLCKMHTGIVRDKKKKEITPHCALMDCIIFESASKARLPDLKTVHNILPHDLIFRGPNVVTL
# [5] = Cytotoxicity counterscreen for inhibitors of SARS-CoV-2 cell entry (AID 1645845); note: nearly all actives have a fitted effect of over 50% in size
# In short: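 Expi293F/hACE2 cells seeded overnight; cpd pin-transferred in DMSO, 1 h preincubation, + media, 48 h 37 C 5% CO2; ATPLite 1step luminescence; normalized to cells and no cells.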
# [6] = Primary qHTS to identify inhibitors of SARS-CoV-2 cell entry (AID 1645846); details: activity change, negative = inhibition: at 57.1 µM (top of the series) unless noted; note: nearly all actives have a fitted effect of over 45% in size; note: potency is the fitted concentration of half-maximal effect
# In short: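 HEK293 cells stably expressing human ACE2, pre-treated 1 h with compound, then infected with MLV particles pseudotyped with Wuhan-Hu-1 spike (C-terminal 19-aa truncation). Luciferase luminescence after 48 h at 37 °C, normalised to spike PP and bald PP.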
# [7] = Inducers of the Endoplasmic Reticulum Stress Response (ERSR) in human glioma: Validation (AID 504836; active = well fitted curve in the direction sought with a large enough effect; an effect the other way counts as inactive or inconclusive)
# In short: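 Stably transfected U87-MG human glioma cells carrying a GRP78-based luminescent sensor were seeded at 1000 cells/well, pin-dosed with compounds and incubated 16 h. Luciferase reagent was then added, and end-point luminescence was read after 10 min at room temperature.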
# [8] = Validation screen for inhibitors of Lassa infection (AID 463096)
# [9] = target: Alpha-galactosidase (Coffea arabica) (UniProt Q42656); assay: Counterscreen for Glucocerebrosidase Inhibitors: qHTS Assay for Coffee Bean alpha-Galactosidase at pH 4.5 (AID 957; active = well fitted curve in the direction sought with a large enough effect; an effect the other way counts as inactive or inconclusive)
# Alpha-galactosidase (Coffea arabica), sequence (Q42656 whole entry, looked up): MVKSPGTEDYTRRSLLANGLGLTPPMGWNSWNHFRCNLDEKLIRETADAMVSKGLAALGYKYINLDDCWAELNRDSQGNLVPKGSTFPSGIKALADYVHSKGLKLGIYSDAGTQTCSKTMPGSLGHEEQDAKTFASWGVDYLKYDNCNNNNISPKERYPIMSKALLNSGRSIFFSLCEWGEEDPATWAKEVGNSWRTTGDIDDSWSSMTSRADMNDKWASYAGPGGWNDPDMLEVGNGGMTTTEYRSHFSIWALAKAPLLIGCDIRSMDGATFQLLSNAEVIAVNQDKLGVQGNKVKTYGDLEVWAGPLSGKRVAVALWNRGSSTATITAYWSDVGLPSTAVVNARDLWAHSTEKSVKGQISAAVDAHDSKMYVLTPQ
# In short: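 Green coffee bean enzyme (2 nM final) was incubated with compounds (0.7 nM to 77 uM) and 4-methylumbelliferyl alpha-D-galactopyranoside (80 uM final) in 50 mM citric acid, 0.005% Tween-20, pH 4.5, 20 min at room temperature; AC50 from Hill fits.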
# [10] = target: Alpha-galactosidase (Coffea arabica) (UniProt Q42656); assay: Counterscreen for Glucocerebrosidase Inhibitors: qHTS Assay for Coffee Bean alpha-Galactosidase at pH 5.9 (AID 998; active = well fitted curve in the direction sought with a large enough effect; an effect the other way counts as inactive or inconclusive)
# In short: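 Green coffee bean enzyme (2 nM final) was incubated with compounds (0.7 nM–77 uM) and 4-methylumbelliferyl alpha-D-galactopyranoside (80 uM) in citrate buffer pH 5.9, 20 min at room temperature. High-pH stop; fluorescence 365/440 nm; AC50 from Hill fits.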
# [11] = target: Cytochrome P450 3A4 (Homo sapiens) (UniProt P08684); assay: qHTS Assay for Activators of Cytochrome P450 3A4 (AID 885; active = well fitted curve in the direction sought with a large enough effect; an effect the other way counts as inactive or inconclusive; note: nearly all actives have a fitted effect of over 65% in size)
# Cytochrome P450 3A4 (Homo sapiens), sequence (P08684 whole entry, looked up): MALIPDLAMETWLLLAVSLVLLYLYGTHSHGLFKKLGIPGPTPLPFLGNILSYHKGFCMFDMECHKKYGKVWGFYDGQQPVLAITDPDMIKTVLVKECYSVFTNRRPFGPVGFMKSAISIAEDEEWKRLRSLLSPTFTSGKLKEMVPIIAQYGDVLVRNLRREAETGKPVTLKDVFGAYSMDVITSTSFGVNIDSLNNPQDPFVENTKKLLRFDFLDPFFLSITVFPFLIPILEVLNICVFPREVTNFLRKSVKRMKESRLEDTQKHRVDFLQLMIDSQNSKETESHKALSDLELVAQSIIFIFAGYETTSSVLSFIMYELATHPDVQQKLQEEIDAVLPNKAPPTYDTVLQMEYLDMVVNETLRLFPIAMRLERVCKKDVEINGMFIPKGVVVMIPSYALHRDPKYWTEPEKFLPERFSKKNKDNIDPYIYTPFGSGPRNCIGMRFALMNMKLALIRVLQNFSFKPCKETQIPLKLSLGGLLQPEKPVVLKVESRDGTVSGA
# In short: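 Steps: enzyme/substrate mix dispensed; compound added, 10 min RT; NADPH regeneration solution added, 60 min RT; luciferin detection buffer stops reaction; 20 min later luminescence measured.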
# [12] = target: M-phase phosphoprotein 8 (Homo sapiens) (UniProt Q99549); assay: qHTS Validation Assay for Inhibitors for MPP8 Chromodomain Interactions with Methylated Histone Tails (AID 488949; active = well fitted curve in the direction sought with a large enough effect; an effect the other way counts as inactive or inconclusive; note: nearly all actives have a fitted effect of over 55% in size; note: potency is the fitted concentration of half-maximal effect; for activity change, negative = inhibition: top concentration of the series differs between compounds)
# M-phase phosphoprotein 8 (Homo sapiens), sequence (Q99549 whole entry, looked up): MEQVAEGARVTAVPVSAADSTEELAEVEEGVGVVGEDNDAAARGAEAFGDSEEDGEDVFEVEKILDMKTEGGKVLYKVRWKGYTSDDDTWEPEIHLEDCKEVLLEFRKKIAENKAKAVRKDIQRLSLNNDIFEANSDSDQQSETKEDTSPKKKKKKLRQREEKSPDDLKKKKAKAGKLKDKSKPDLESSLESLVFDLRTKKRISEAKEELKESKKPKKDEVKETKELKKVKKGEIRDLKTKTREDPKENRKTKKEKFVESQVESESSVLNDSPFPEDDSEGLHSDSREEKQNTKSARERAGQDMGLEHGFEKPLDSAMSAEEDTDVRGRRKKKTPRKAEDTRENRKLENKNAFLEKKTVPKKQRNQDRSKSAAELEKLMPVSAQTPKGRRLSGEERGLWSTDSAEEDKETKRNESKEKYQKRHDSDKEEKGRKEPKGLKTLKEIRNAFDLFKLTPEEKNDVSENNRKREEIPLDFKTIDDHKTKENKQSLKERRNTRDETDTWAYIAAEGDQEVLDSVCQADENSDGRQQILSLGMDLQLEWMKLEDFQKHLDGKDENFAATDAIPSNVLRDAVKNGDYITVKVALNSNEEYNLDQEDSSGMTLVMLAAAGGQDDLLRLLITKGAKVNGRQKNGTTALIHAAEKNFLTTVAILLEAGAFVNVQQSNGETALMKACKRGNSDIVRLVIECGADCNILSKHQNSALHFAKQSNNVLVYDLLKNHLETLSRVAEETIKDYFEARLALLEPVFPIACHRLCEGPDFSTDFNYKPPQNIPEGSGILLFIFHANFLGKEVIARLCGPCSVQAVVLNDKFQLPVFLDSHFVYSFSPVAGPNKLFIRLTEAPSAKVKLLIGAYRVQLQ
# In short: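 MPP8 (50 nM) was pre-bound to 50 nM biotinylated H3(1-18)K9me3 peptide in PBS pH 7.4 with 0.01% Tween-20. Compounds were then added for 30 min at room temperature, and complex disruption was read by AlphaScreen with streptavidin donor and nickel-chelate acceptor beads.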
# [13] = MultiTox-Fluor Cytotoxicity Assay - LYMP1-003 - Dead Cells (AID 961; active = well fitted curve in the direction sought with a large enough effect; an effect the other way counts as inactive or inconclusive; note: potency is the fitted concentration of half-maximal effect; nearly all actives have a fitted effect of over 70% in size)
# In short: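 LYMP1-003 lymphoblastoid, 2500 cells/well, 5 hr settle then 16 hr cpd at 37 C; MultiTox-Fluor reagent 60 min RT; Ex/Em 485/520 dead-cell signal; norm. DMSO = 0%, 15 uM tetraoctylammonium bromide = 100%; Hill AC50.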
# [14] = Cell Viability - LYMP1-003 - Assay at 40 hr (AID 964; active = well fitted curve in the direction sought with a large enough effect; an effect the other way counts as inactive or inconclusive; note: potency is the fitted concentration of half-maximal effect; nearly all actives have a fitted effect of over 60% in size)
# In short: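 Human lymphoblastoid LYMP1-003 cells, 2500/well in complete medium, rested 5 hr at 37 C, then exposed to compounds for 40 hr at 37 C. Viability read as intracellular ATP by CellTiter-Glo luminescence; AC50 from Hill fits of concentration-response data.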
# [15] = Cell Viability - LYMP2-010 (AID 981; active = well fitted curve in the direction sought with a large enough effect; an effect the other way counts as inactive or inconclusive; note: potency is the fitted concentration of half-maximal effect; nearly all actives have a fitted effect of over 55% in size)
# In short: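 Human lymphoblastoid LYMP2-010 cells (2500/well) were preincubated 5 hr at 37 C, then exposed to compounds for 24 hr at 37 C in complete medium. Intracellular ATP was measured by CellTiter-Glo luminescence after 30 min at room temperature; AC50 from Hill-fitted concentration-response.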
# [16] = qHTS assay for small molecule agonists of the antioxidant response element (ARE) signaling pathway (AID 651741; active = well fitted activation curve with a large enough effect in the signal ratio; the % refers to the signal ratio; note: potency is the fitted concentration of half-maximal effect)
# In short: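 ARE-bla HepG2 cells (beta-lactamase reporter under ARE control) were plated at 2,000 cells/well, preincubated 5 h at 37 C/5% CO2, then treated with DMSO-dissolved compounds for 16 h at 37 C; LiveBLAzer B/G FRET substrate added, fluorescence read after 2 h at room temperature.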
# [17] = target: Nuclear receptor ROR-gamma (Homo sapiens) (UniProt P51449); assay: qHTS assay for small molecule antagonists of the retinoid-related orphan receptor gamma (ROR-gamma) signaling pathway (AID 651802; active = well fitted curve in the direction sought with a large enough effect; an effect the other way counts as inactive or inconclusive; note: potency is the fitted concentration of half-maximal effect; nearly all actives have a fitted effect of over 60% in size)
# Nuclear receptor ROR-gamma (Homo sapiens), sequence (P51449 whole entry, looked up): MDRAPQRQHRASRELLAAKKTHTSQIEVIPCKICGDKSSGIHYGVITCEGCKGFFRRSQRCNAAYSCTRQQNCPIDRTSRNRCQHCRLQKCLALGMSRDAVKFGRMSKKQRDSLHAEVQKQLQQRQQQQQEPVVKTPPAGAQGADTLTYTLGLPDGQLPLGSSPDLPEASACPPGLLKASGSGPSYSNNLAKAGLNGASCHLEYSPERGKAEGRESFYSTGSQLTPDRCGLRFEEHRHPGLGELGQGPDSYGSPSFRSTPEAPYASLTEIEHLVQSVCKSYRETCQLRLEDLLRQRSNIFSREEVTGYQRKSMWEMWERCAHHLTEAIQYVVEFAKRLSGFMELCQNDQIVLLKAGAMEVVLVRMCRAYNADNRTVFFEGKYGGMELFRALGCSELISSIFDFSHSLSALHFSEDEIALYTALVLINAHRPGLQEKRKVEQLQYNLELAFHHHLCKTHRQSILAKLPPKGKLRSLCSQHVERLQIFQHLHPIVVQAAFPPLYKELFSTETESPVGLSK
# In short: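 CHO cells carrying TET-inducible ROR-gamma and an ROR response element–luciferase reporter were exposed to compound, then induced with doxycycline. After 16hr at 37C, luminescence was read; lower signal indicates antagonism.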
smiles,measurement,setting,value
Cc1cnc(CNC(=O)c2c(=O)c3ccc(N4CCCN(C)CC4)nc3n3c2sc2ccccc23)cn1,Potency,[1],inactive
same,Potency,[2],15 µM (active)
same,Potency,[3],8.41 µM (active)
same,Potency,[4],inactive
same,"activity change, negative = cytotoxicity",[5],-25.6% [at 11.3 µM] (inactive)
NC(=O)Nc1sc(-c2ccc(F)cc2)cc1C(N)=O,Potency,[1],0.432 µM (active)
same,Potency,[2],0.273 µM (active)
same,Potency,[3],0.137 µM (active)
same,Potency,[4],0.273 µM (active)
same,"activity change, negative = inhibition",[6],-30.6%
COc1nccc(-c2c(-c3ccc(F)cc3)ncn2C2CCNCC2)n1,Potency,[1],inactive
same,Potency,[2],inactive
same,Potency,[3],inactive
same,Potency,[4],inactive
same,Potency,[6],inactive
c1ccc(CNc2nc(NCc3ccccc3)c3ccccc3n2)cc1,Potency,[1],19.3 µM (active)
same,Potency,[2],24.3 µM (active)
same,Potency,[3],24.3 µM (active)
same,Potency,[4],3.85 µM (active)
same,Potency,[6],22.4 µM (active)
Cc1cc(Nc2cc(NC(=O)c3c(Cl)cccc3Cl)ccn2)nc(N)n1,Potency,[1],6.11 µM (active)
same,Potency,[2],3.06 µM (active)
same,Potency,[3],3.06 µM (active)
same,Potency,[4],3.85 µM (active)
same,Potency,[6],1.41 µM (active)
COc1cc(SC)ccc1C(=O)N1CCC(Cc2ccccc2)CC1,outcome,[7],inactive
same,Potency,[1],inactive
same,Potency,[2],inactive
same,Potency,[3],inactive
same,Potency,[4],inactive
same,Potency,[5],inactive
CC(=O)OC1C(C)OC(Oc2c(-c3ccc(O)cc3)oc3cc(O)cc(O)c3c2=O)C(O)C1OC(C)=O (centres undefined),Potency,[1],inactive
same,Potency,[2],inactive
same,Potency,[3],inactive
same,Potency,[4],inactive
same,Potency,[6],inactive
COC[C@H](NC(=O)c1cnc(C)s1)C(=O)N[C@@H](COC)C(=O)N[C@@H](Cc1ccccc1)C(=O)[C@@]1(C)CO1,Potency,[1],0.273 µM (active)
same,Potency,[2],0.685 µM (active)
same,Potency,[3],0.685 µM (active)
same,Potency,[4],0.769 µM (active)
same,"activity change, negative = inhibition",[6],-97.7%
CC(C)C[C@H](NC(=O)[C@@H](NC(=O)c1cccc(-c2ccccc2)n1)[C@@H](C)O)B(O)O,Potency,[1],0.685 µM (active)
same,Potency,[2],0.544 µM (active)
same,Potency,[3],1.09 µM (active)
same,Potency,[4],1.09 µM (active)
same,"activity change, negative = inhibition",[6],-97.4% [at 27.1 µM]
CC(C)C[C@H](NC(=O)[C@H](O)[C@H](N)Cc1ccccc1)C(=O)O,Potency,[8],inactive
same,outcome,[7],inactive
same,Potency,[1],inactive
same,Potency,[2],inactive
same,Potency,[3],inactive
same,Potency,[4],inactive
Cn1ccnc1,outcome,[9],inactive
same,outcome,[10],inactive
same,Potency,[8],inactive
same,outcome,[7],inactive
same,Potency,[1],inactive
same,Potency,[2],inactive
same,Potency,[3],inactive
same,Potency,[4],inactive
CC(C)NCC(O)COc1ccc(CC(N)=O)cc1 (centres undefined),Potency,[8],inactive
same,Potency,[1],inactive
same,Potency,[2],inactive
same,Potency,[3],inactive
same,Potency,[4],inactive
O=c1cc(O)cc(/C=C/c2ccc(O)c(O)c2)o1,Potency,[8],inactive
same,Potency,[1],inactive
same,Potency,[2],inactive
same,Potency,[3],inactive
same,Potency,[4],inactive
Cc1ccccc1C(=O)c1ccc(Nc2ccc(Br)cc2N)cc1Cl,Potency,[1],inactive
same,Potency,[2],inactive
same,Potency,[3],inactive
same,Potency,[4],inactive
Nc1nc2ccc(Cl)cc2c2nc(-c3ccco3)nn12,Potency,[11],inactive
same,outcome,[9],inactive
same,outcome,[10],inactive
same,Potency,[8],inactive
same,Potency,[12],50.1 µM (active) and inactive
same,outcome,[7],inactive
same,Potency,[1],inactive
same,Potency,[2],inactive
same,Potency,[3],inactive
same,Potency,[4],inactive
C=C(C)[C@@H]1CC=C(C=O)CC1,Potency,[1],inactive
same,Potency,[2],inactive
same,Potency,[3],inactive
same,Potency,[4],inactive
Oc1ccccc1O,Potency,[11],inactive
same,outcome,[9],inactive
same,Potency,[13],12.6 µM (active)
same,Potency,[14],7.94 µM (active)
same,Potency,[15],20 µM (active)
same,outcome,[10],inactive
same,Potency,[8],inactive
same,Potency,[12],79.4 µM (active)
same,outcome,[7],inactive
same,Potency,[16],29.8 µM (active)
same,Potency,[17],5.96 µM (active)
same,Potency,[1],inactive
same,Potency,[2],inactive
same,Potency,[3],inactive
same,Potency,[4],inactive
Nc1nc2[nH]c(=O)cnc2c(=O)[nH]1,outcome,[9],inactive
same,outcome,[10],inactive
same,Potency,[8],inactive
same,outcome,[7],inactive
same,Potency,[1],inactive
same,Potency,[2],inactive
same,Potency,[3],inactive
same,Potency,[4],inactive
O=c1oc(Cl)c(Cl)c2ccccc12,outcome,[9],inactive
same,outcome,[10],inactive
same,Potency,[12],25.1 µM (active) and inactive
same,outcome,[7],inactive
same,Potency,[1],inactive
same,Potency,[2],inactive
same,Potency,[3],inactive
same,Potency,[4],inactive
C[C@H]1[C@@H](OC(=O)CCC(=O)O)O[C@@H]2O[C@@]3(C)CC[C@@H]4[C@H](C)CC[C@@H]1[C@@]24OO3,Potency,[1],9.68 µM (active)
same,Potency,[2],5.44 µM (active)
same,Potency,[3],5.44 µM (active)
same,Potency,[4],3.06 µM (active)
same,Potency,[6],3.16 µM (active)
